Most compounds without a hit are left out; they make up all but 10% or so of the library.
KB-3-1 cytotox: KB-3-1 parental cell cytotoxicity; KB-3-1 viability, CellTiter-Glo ATP luminescence, 72 h; Potency, µM (titrated, usually from 46.1 µM), usual class: cytotoxic; actives 1.4% (n = 400,000); note: % is set by controls: 0 for no effect and ±100 for the full control effect; nearly all actives have a fitted effect of over 60% in size
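Parental KB-3-1 viability, qHTS format: 72 h compound exposure, 37 °C; CellTiter-Glo; media-only wells and DMSO plates as controls; concentration-effect fits on corrected data.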
KB-V1 cytotox: kills drug-selected multidrug resistant KB-V1 cells | KB-V1 MDR cells viability, CellTiter-Glo, 72 h | actives 3.4% (n = 400,000) | AID 1347076 | Potency, µM (titrated, usually from 46.1 µM), actives largely listed as cytotoxic; note: % is set by controls: 0 for no effect and ±100 for the full control effect; nearly all actives have a fitted effect of over 60% in size
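Potencies derive from concentration-effect curves fitted to normalized luminescence (CellTiter-Glo) of KB-V1 cells treated for 72 h at 37 degrees C in phenol-red-free DMEM containing 10% FBS.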
MCF10A rerep: inducers of DNA re-replication in MCF 10A breast cells | Potency, µM (series often up to 46.1 µM), for the others: top-dose activity, positive = re-replication, usual class: activators | actives 2.9% (n = 350,000) | MCF 10A DNA re-replication, Hoechst nuclear intensity, 48 h | AID 624296; note: % of control where 0% means no effect; nearly all actives have a fitted effect of over 50% in size
RORg inh: ROR gamma (mouse) transcription inhibition | P51450 | actives 5.4% (n = 310,000) | Potency, µM (series often up to 53.6 µM), for the others: at the highest dose activity change, negative = inhibition, most hits filed as inhibitors | Drosophila S2 Gal4-RORgamma UAS-luciferase reporter, 20 h; note: % is set by controls: 0 for no effect and ±100 for the full control effect; nearly all actives have a fitted effect of over 60% in size
Target sequence (P51450 whole entry, looked up, the tested form may be a part): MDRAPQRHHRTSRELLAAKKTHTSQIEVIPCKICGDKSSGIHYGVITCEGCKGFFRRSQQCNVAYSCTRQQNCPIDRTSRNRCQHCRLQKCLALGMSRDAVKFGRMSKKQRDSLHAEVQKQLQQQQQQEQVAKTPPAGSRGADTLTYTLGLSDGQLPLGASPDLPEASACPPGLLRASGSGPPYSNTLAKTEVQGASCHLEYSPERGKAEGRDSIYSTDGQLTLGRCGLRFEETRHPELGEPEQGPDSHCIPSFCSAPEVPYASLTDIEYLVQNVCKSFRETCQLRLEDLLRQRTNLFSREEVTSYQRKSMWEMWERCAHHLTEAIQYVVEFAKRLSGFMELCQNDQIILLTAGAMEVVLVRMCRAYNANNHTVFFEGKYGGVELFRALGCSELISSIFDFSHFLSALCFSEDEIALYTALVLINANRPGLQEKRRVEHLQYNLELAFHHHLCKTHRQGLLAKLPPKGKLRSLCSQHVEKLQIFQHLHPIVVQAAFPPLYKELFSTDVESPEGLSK
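Using a luciferase readout, inhibitors were identified by reduced reporter activity in Drosophila cells coexpressing a copper-inducible Gal4–ROR gamma fusion and UAS-driven Photinus luciferase, incubated 20 hr after 700 uM copper sulfate.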
SW480 rerep: induces DNA re-replication in SW480 colon adenocarcinoma cells; SW480 DNA re-replication, Hoechst DNA content imaging, 48 h; Potency, µM (doses to about 46.1 µM), for the others: at the highest dose re-replication activation, usual class: activators; actives 1.8% (n = 340,000); AID 624297; note: % of control where 0% means no effect; nearly all actives have a fitted effect of over 55% in size
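Treated cells incubate 48 hr (37 C, 5% CO2), are stained 40 min with Hoechst, and nuclear fluorescence is enumerated; a rise in nuclei with high DNA signal marks re-replication.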
VP16 counter: Gal4-VP16 reporter inhibition counter-screen; AID 2546; actives 3.5% (n = 310,000); Potency, µM (highest dose often 53.6 µM), for inactives: at the highest dose activity, negative = inhibition, hits mostly inhibitors; Drosophila S2 Gal4-VP16 UAS-luciferase, luminescence, 20 h;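 note: Gal4-VP16 expression switched on by copper sulfate through the metallothionein promoter; % is set by controls: 0 for no effect and ±100 for the full control effect; nearly all actives have a fitted effect of over 50% in size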
* hit, by the source's call; i = inactive; u = inconclusive; x = no result shown; ! = a repeat was not active; [ ] = another dose, or the depositor's remark. Calls come from the whole dose curve; as a rule, active = well fitted curve in the direction sought with a large enough effect; inconclusive = small, poorly fitted or top-dose-only effect, or another doubt; inactive = no such curve, though single readings can be large; an effect the other way counts as inactive or inconclusive. Potency is the fitted concentration of half-maximal effect.

SMILES	KB-3-1 cytotox	KB-V1 cytotox	MCF10A rerep	RORg inh	SW480 rerep	VP16 counter
c1ccc(-c2nc(NCCCn3ccnc3)c3oc4ccccc4c3n2)cc1	u	5.8µM*	u	-25.5%	u	1.8%
O=C(Nc1ccncc1)c1ccc2ccccc2c1	i	16.4µM*	7.0%	22.0%	-2.5%	-26.8%
O=C(N/N=C/c1ccccc1F)c1cccc2ccccc12	i	i	9.1%	-3.7%	-0.3%	u
Cn1c(Oc2ccccc2)nc2c1c(=O)n(Cc1ccc(Cl)cc1Cl)c(=O)n2C	i	i	x	x	x	x
O=C(CSc1nc(-c2ccco2)cc(C(F)(F)F)n1)Nc1ccc(C(=O)N2CCCCC2)cc1	i	i	6.9%	u	-10.7%	4.47µM*
O=[N+]([O-])c1ccc(/C=N/n2c(-c3ccccc3)n[nH]c2=S)cc1	i	i	-1.4%	1.26µM*	-6.3%	10µM*
O=C(C[n+]1ccccc1Br)c1ccc(I)cc1	u	i	x	x	x	x
CCN1CCN(CCCN(Cc2ccco2)C(=S)Nc2ccccc2Cl)CC1	u	u	7.3%	13.9%	2.6%	-11.8%[10 µM]
COc1ccc([C@@H](C)C(=O)c2ccc(O)cc2O)cc1	x	x	x	-3.8%	x	-0.2%
CCOc1cc2[nH]c(=O)n(CCCCC(=O)N3CCN(c4ccccc4OC)CC3)c(=O)c2cc1OCC	i	i	x	x	x	x
Cc1ccc(-c2c(C(=O)N(C)Cc3ccccc3)oc(=O)c3ccccc23)cc1	18.4µM*!	4.61µM*!	u	u	-3.6%	u
Cc1ccc(C(=O)NC(=S)Nc2ccc(CN3CCCCC3)cc2)c(C)c1	i	i	5.1%	12.6µM*	u	u
CCn1c(=N)n(CC(=O)C(C)(C)C)c2ccccc21	i	i	u	u	u	3.16µM*
CC1(C)CC(NC(=O)c2sc3cc(Cl)ccc3c2Cl)CC(C)(C)N1	u	18.4µM*	-25.6%	5.0%	u	-0.2%
O=C(CCCCn1c(=O)c2ccccc2n(CC(=O)Nc2ccc(F)cc2F)c1=O)NCCc1ccccc1	i	u	x	x	x	x
Cc1ccccc1NC(=O)c1nc(S(C)(=O)=O)ncc1Cl	i	i	u	6.31µM*	u	3.16µM*
O=c1c2ccccc2n(Cc2ccccc2F)c(=O)n1-c1cccc(F)c1	i	i	x	x	x	x
CC(=O)c1sc(NC(=O)CCS(=O)(=O)c2ccccc2)nc1C	u	i	2.91µM*	12.6µM*	4.61µM*	u
COCc1cc(C)nc2sc(C(=O)OC(C)C)c(N)c12	i	u	20.6µM*	-96.5%	u	u
COc1ccc(NC(=S)N(CCN2CCCCC2)Cc2ccco2)cc1	i	u	u	u	-1.8%	-11.5%
COc1ccc(C2=NN(C(N)=S)C(c3ccco3)C2)cc1 (stereo not drawn)	u	i	21.1%	10µM*	-4.2%	u
CC(C)CC1=NN(C(=O)c2ccco2)C(O)(C(F)(F)F)C1 (stereo not drawn)	i	i	-3.9%	6.31µM*	-1.9%	14.1µM*
COC(=O)c1ccc(Cl)cc1NC(=O)N(Cc1ccc(OC)cc1)C1CCN(C(C)=O)CC1	i	i	x	x	x	x
Cc1ccc(CSC2=Nc3ccccc3C3=NC(CCC(=O)N4CCN(c5ccccc5)CC4)C(=O)N23)cc1 (stereo not drawn)	i	i	x	x	x	x
CC(C)(C)c1ccc(NC(=O)c2cc(C3CCCN(C(=O)CCc4ccccc4)C3)on2)cc1 (stereo not drawn)	i	i	x	x	x	x
SMILES	KB-3-1 cytotox	KB-V1 cytotox	MCF10A rerep	RORg inh	SW480 rerep	VP16 counter
Cc1ccc(-c2nnc(N3CCN(C(=O)CN4CCOCC4)CC3)c3ccccc23)cc1	i	13µM*	7.6%	-12.8%	0.9%	2.0%
O=C(NNC(=O)C12CC3CC(CC(Br)(C3)C1)C2)c1ccccc1F	i	i	0.0%	x	-8.4%	x
COC(=O)c1ccc(C(=O)Nc2ccc3nc(-c4cccnc4)[nH]c3c2)cc1	u	i	-12.5%	30.0%	1.7%	-8.7%
CCC(=O)NC(=S)Nc1ccc(NC(=S)NC(=O)c2ccccc2)cc1	i	u	-0.7%	3.16µM*	0.1%	u
CN(C)c1ncc2nc(-c3ccc(Cl)cc3)c(=O)n(C)c2n1	x	x	x	7.5%	x	-13.0%
CC(C)(C)c1nnc(N/N=C/c2ccccc2O)n(N)c1=O	u	i	u	10µM*	11.7%	11.2µM*
O=C(NCC(c1cccs1)N1CCOCC1)c1cn(-c2ccccc2)nc1-c1ccc(F)cc1 (stereo not drawn)	i	i	u	x	u	x
CCc1ccc(Cc2cnc(NC(=O)C3=NCCN3)s2)cc1	i	i	0.4%	7.08µM*	0.2%	u
CC(C)c1ccc2oc(-c3cc(NC(=O)c4cccnc4)ccc3Cl)nc2c1	i	i	x	x	x	x
O=C(NNC(=S)NC(=O)c1cccs1)c1ccc(NC(=O)c2ccccc2)cc1	u	u	u	4.47µM*	u	6.31µM*
O=C(NCc1ccc(F)cc1)c1cc(C2CCCCN2C(=O)c2ccc3c(c2)CCO3)on1 (stereo not drawn)	20.6µM*	u	x	x	x	x
Cn1nc(N)c2ncc(-c3ccc(Cl)cc3)nc21	i	7.31µM*	x	x	x	x
COc1ccc(Oc2ncc3nc(C)c(=O)n(C)c3n2)cc1	x	x	x	1.5%	x	8.9%
CCC(=O)N(c1nnc(SCC(=O)Nc2ccc(N3CCOCC3)cc2)s1)C1CC1	i	i	2.1%	x	7.0%	x
O=C(NC1CCCCC1)c1ccc(S(=O)(=O)N2CCCCC2)cc1	i	i	10.2%	13.0%	-0.7%	3.4%
Cc1cccc(CC(=O)NCCS(=O)(=O)N2CCN(c3ccccc3)CC2)c1	i	i	x	x	x	x
COc1ccccc1CN1CCCC2(CCN(C(C)=O)CC2)C1	x	x	x	-19.4%	x	4.2%
CCNc1nc(N)c(C(=C(C#N)C#N)c2ccccc2)s1	i	i	20µM*	13.9%	u	-13.7%
Cc1ccc(/C=C2/Sc3ccc(C(=O)NCCN4CCOCC4)cc3NC2=O)cc1	i	i	20.6µM*	-0.6%	5.0%	2.5%

Source: PubChem BioAssay
